# Screening results deposited in PubChem by National Center for Advancing Translational Sciences (NCATS).
# IDH1 R132H inh = human IDH1 R132H inhibition; IDH1-R132H enzyme, NADPH consumption, diaphorase/resazurin fluorescence; Potency, µM (top dose mostly 76.6 µM), without a hit: at the highest dose activity change, negative = inhibition, most hits filed as inhibitors; 390,000 compounds, 0.093% hits; AID 602179; further: potency means the concentration at half of the fitted maximal effect; on the % scale 0 is the no-effect control and ±100 the full control effect; nearly all actives have a fitted effect of over 65% in size
#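 IDH1-R132H (0.5 ug/mL) preincubated 30 min with compound, then NADPH (0.016 mM) and alpha-KG (2 mM) added; 80 min at RT, pH 7.5. Remaining NADPH coupled via diaphorase/resazurin to fluorescence (540/590 nm); concentration-response curves normalized to no-enzyme control.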
# MmCpn inh = inhibitors of Methanococcus maripaludis chaperonin TRiC (MmCpn); Potency, µM (titrated, usually from 76.9 µM), without a hit: at the top dose activity, negative = inhibition, most hits filed as inhibitors; AID 504842; purified Mm-Cpn ATPase, ADP Transcreener TR-FRET; 330,000 compounds, 0.031% hits; further: potency means the concentration at half of the fitted maximal effect; on the % scale 0 is the no-effect control and ±100 the full control effect; nearly all actives have a fitted effect of over 80% in size
#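 Purified archaeal chaperonin (25 nM final) was preincubated with compound for 10 min at 37°C, then ATP (10 uM final) was added for 30 min at 37°C in Tris pH 7.4/KCl/MgCl2/DTT buffer. ADP was quantified by HTRF Transcreener TR-FRET.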
# pAkt inh = blocks phosphorylation of Akt; Neuro2A IGF-stimulated pAkt S473 HTRF, 20 min; hits give low values; activity change, % for hits at 50 µM; 360,000 compounds, 0.32% hits; AID 651550; in the data active means activity change below about -80%; inconclusive means mostly about -51% to -80%; further: on the % scale 0 is the no-effect control and ±100 the full control effect
#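 Neuro2A cells (4,500/well, DMEM with 0.5% FBS) were treated with compound at a single 50 µM final concentration, stimulated with 6 nM IGF for 20 min at 37 °C, and lysed. Phospho-Akt Ser473 was read by HTRF as 665/615 ratio ×10^4.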
# GLS inh = glutaminase GLS (human) inhibition | 410,000 compounds, 0.21% hits | AID 624170 | Potency, µM (highest dose often 45.5 µM), for the others: top-dose activity change, negative = inhibition, actives largely listed as inhibitors | GLS enzymatic activity, qHTS titration | O94925; further: potency means the concentration at half of the fitted maximal effect; on the % scale 0 is the no-effect control and ±100 the full control effect
# Target sequence (O94925 whole entry, looked up): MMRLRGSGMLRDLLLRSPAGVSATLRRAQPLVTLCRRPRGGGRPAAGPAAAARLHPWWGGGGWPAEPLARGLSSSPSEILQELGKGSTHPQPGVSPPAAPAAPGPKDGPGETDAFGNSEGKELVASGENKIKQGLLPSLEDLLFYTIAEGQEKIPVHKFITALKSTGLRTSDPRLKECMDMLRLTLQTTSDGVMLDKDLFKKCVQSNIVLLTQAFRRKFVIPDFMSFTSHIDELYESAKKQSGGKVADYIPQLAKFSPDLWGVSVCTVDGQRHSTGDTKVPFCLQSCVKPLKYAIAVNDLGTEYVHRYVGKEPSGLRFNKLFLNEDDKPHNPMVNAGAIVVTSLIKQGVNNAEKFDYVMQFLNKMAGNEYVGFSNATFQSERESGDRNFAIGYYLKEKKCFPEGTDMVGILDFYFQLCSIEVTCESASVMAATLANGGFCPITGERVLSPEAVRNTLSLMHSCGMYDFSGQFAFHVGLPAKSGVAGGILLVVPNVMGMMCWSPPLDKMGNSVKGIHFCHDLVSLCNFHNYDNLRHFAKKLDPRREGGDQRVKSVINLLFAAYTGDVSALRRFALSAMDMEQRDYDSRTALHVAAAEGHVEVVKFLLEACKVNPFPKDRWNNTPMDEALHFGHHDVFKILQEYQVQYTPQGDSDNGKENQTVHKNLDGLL
#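 Enzyme dispensed in phosphate buffer (45 mM, pH 8.2, 0.02% Tween-20), compounds pinned in, then 1 mM L-glutamine solution and the glutamate oxidase–HRP–Amplex Red mix added; fluorescence read immediately and again after 30 min at room temperature.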
# Glioma ERSR ind = induces the endoplasmic reticulum stress response in human glioma cells. 420,000 compounds, 0.02% hits. Potency, µM, for the others: at the top dose activation, hits mostly activators. AID 602332. U87-MG GRP78 promoter luciferase reporter, 16 h; further: potency means the concentration at half of the fitted maximal effect; series mostly up to about 76 µM; % of control where 0% means no effect; nearly all actives have a fitted effect of over 35% in size
#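 ERSR induction read as luciferase luminescence (Bright-Glo, 10 min at room temperature) in stably transfected human U87-MG glioma cells exposed to compounds for 16 h, using GRP78 as sensor.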
# CCT modulator = modulators of cytosolic chaperonin (CCT/TRiC) activity; purified chaperonin ATPase assay, HTRF ADP detection, 30 min; AID 651819; activity change, % (concentration not given with the values), hits read low; 360,000 compounds, 0.3% hits; in the data active means activity change below about -30%; further: on the % scale 0 is the no-effect control and ±100 the full control effect
#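 We incubate TRiC, 40 or 20 nM final, with library compounds at 76 uM and 10 uM ATP for 30 min at 37 °C. ADP formed is detected with Transcreener HTRF reagents after 30 min at room temperature.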
# * marks the source's active call; other numbers are inactive results; i = inactive; ? = inconclusive; · = no result given; ! = not confirmed by another sample. A selection: hits, their analogues and other compounds. The true share with any hit is near 0.85%. Unless noted, the call rests on the fitted dose curve; in most records, active means well fitted curve in the direction sought with a large enough effect; inconclusive means small, poorly fitted or top-dose-only effect, or another doubt; inactive means no such curve, though single readings can be large; an effect the other way counts as inactive or inconclusive.
SMILES,IDH1 R132H inh,MmCpn inh,pAkt inh,GLS inh,Glioma ERSR ind,CCT modulator
Cc1ccc([C@H]2C[C@@H](n3cc(C4CC4)nn3)[C@H](O)CN2CC2CCCCC2)cc1,3%,·,i,0%,6%,-74*
COc1cc(-c2cc(=O)c3c(O)c(OC)c(OC)c(O)c3o2)ccc1O,-5%,·,i,2.8µM*,14%,-30
CCC(COC)NC(=O)c1cnn(-c2ncc3c(n2)-c2ccccc2CCC3)c1C (configuration not stated),·,·,·,·,-1%,·
CC(C)(C)NC(=O)[C@H]1CC[C@H]2[C@@H]3CC=C4C=C(C(=O)O)CC[C@@]4(C)[C@H]3CC[C@]12C,·,·,·,-2%,-1%,·
CC(=O)N1c2c(cc(Br)cc2S(=O)(=O)NCc2ccc3c(c2)OCO3)CC1C (configuration not stated),0%,0%,i,-2%,-4%,2
CCOC(=O)c1ccc(NC(=O)N2CCN(Cc3ccccc3)CC2)cc1,-2%,0%,i,4%,-1%,-4
CSCCC(NC(C)=O)C(=O)Oc1ccc2c3c(c(=O)oc2c1)CCCC3 (configuration not stated),8%,-8%,i,23%,3%,1
COc1ccc(Cl)cc1N1C(=O)[C@@H]2C[C@H]1CN2Cc1nc2ccccc2nc1C,·,·,·,·,-4%,·
CN(C)c1ccc(CN(Cc2ccco2)C(=O)c2ccc(C(C)(C)C)cc2)cc1,·,·,·,9%,·,·
O=C(Nc1nc(-c2ccc3ccccc3c2)cs1)C1CCN(S(=O)(=O)c2cccs2)CC1,-2%,-7%,i,7%,0%,-51*
COc1cc(/C=N/NC(=O)c2ccncc2)ccc1OC(=O)c1ccc([N+](=O)[O-])cc1,6%,1%,-107%*,20%,-1%,0
COCC(=O)Nc1cc(C(=O)N2CCCC(C(C)=O)C2)cc2nc(-c3ccccc3)n(C)c12 (configuration not stated),·,·,·,·,0%,·
Cc1ccc2c(c1)c1c3n2CCNC3CCC1 (configuration not stated),-1%,-4%,i,20%,-2%,-61*!
Cn1c(SCC2CCCO2)nnc1C1CCN(Cc2ccc(-c3cccc(Cl)c3)o2)CC1 (configuration not stated),·,·,·,·,-3%,·
Cc1ccc(C(=O)CSC2=C(C#N)C(c3ccco3)C3=C(CC(C)(C)CC3=O)N2)cc1 (configuration not stated),1%,-3%,i,-1%,-6%,-47*
O=C(c1cccc(F)c1)N1CCC2(CC1)CN(C(c1ccccc1)c1ccccc1)C2,·,·,·,·,-2%,·
O=C1CC(c2ccco2)CC2=C1C1c3ccccc3C(=O)N1c1ccccc1N2 (configuration not stated),0%,-2%,i,16%,28µM*,-3
CCOc1ccc(Cn2c(O)cc(=O)[nH]c2=O)cc1,-5%,-3%,-117%*,0%,-3%,-2
O=C(NCC1CCC2(CCN(Cc3ccc4ncccc4c3)CC2)O1)C1CCCO1 (configuration not stated),·,·,·,·,-3%,·
COc1cccc(-c2nc3cc4c(cc3cc2CN(C(=O)c2csc(C)n2)C2CC2)CCC4)c1OC,·,·,·,·,-3%,·
O=C(O)c1cc(O)c2c(c1)C(=O)c1cccc(O)c1C2=O,18%,-2%,i,22µM*,-2%,2
Cc1ccc(/C(O)=C2\C(=O)C(=O)N(CCCN3CCOCC3)C2c2ccccc2F)cc1 (configuration not stated),-1%,·,i,14%,-8%,-40*
CN(C)S(=O)(=O)c1cccc(NC(=O)c2cc(-c3cccs3)nc3ccccc23)c1,0%,?,i,4%,5%,-32*
COc1ccc(NC(=O)CCC(=O)c2cc(C)sc2C)cc1,5%,-4%,i,-3%,0%,-43*
COc1cc2ccccc2cc1C(=O)N/N=C/c1cccnc1,9%,-10%,·,-2%,-4%,-35*
CCSc1nnc(NC(=O)c2ccc3ccccc3n2)s1,15%,-3%,-95%*,-6%,-7%,-1
Cc1nn(CC(C)C)c(Cl)c1C(=O)NCC(C)(C)N1CCOCC1,-3%,·,i,5%,0%,-34*
